This note sets out measurements from PubChem BioAssay AID1445 (SRMLSC, 2008).

The whole screen tested about 220,000 compounds, of which about 910 (0.41%) were called active. Only a selection was taken, and actives are over-represented in it overall. Measured potencies and affinities stand elsewhere. A number with no mark means an inactive call.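 How the source made its calls: active means primary inhibition above the hit cutoff, then over 50% inhibition at one or more dose response concentrations (cut at about 23% in these data, passing the limit was not always enough); inconclusive means conflicting primary data, or primary hits not chosen for dose response; inactive means low primary inhibition, or under 50% at every dose.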

Chain of Aminopeptidase N (Plasmodium falciparum (isolate 3D7)) (O96935 whole entry, looked up): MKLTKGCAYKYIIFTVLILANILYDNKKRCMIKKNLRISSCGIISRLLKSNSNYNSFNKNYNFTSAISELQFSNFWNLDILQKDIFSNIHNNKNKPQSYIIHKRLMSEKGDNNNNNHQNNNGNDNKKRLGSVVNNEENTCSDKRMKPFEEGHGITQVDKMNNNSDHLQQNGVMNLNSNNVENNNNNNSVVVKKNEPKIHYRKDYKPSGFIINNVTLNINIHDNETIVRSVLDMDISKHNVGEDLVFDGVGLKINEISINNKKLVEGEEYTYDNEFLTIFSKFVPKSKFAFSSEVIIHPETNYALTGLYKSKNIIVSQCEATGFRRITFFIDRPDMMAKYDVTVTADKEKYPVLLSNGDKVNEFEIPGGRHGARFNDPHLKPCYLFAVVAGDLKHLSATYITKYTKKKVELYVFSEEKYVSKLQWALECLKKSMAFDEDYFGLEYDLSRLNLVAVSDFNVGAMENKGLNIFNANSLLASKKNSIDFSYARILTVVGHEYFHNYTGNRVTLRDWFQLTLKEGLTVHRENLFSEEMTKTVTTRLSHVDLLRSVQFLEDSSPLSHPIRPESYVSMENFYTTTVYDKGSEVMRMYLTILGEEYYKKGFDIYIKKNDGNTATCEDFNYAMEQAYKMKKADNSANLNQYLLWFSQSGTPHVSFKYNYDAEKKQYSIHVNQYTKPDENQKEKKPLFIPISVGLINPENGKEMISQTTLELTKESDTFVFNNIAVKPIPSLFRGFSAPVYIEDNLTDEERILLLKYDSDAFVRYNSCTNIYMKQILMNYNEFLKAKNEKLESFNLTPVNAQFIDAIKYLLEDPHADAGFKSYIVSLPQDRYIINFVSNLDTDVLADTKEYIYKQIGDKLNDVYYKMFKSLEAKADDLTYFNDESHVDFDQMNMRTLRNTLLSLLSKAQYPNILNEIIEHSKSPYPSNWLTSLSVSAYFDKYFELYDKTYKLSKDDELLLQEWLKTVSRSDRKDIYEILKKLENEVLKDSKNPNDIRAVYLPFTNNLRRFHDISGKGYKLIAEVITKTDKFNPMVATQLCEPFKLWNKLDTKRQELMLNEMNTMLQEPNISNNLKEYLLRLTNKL

The test addresses Aminopeptidase N (Plasmodium falciparum (isolate 3D7)) (UniProt O96935). In words: P. falciparum M1AAP inhibitors, biochemical, fluorogenic H-Leu-NHMec substrate, 1536-well (AID 1445).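 Further: plate controls were DMSO full reaction for no effect and no enzyme background for full effect.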 Conditions: recombinant M1AAP, H-Leu-NHMec fluorogenic kinetic assay; at 30 µM, active compounds read high unless noted.
For `O=C(NCc1cccnc1)c1cc([N+](=O)[O-])ccc1N1CCOCC1`, the inhibition is 4.23%.
With `O=C(Nn1c(-c2ccccc2)nc2ccccc2c1=O)c1ccco1`, the inhibition was 15.6%.
`Brc1ccc(C2Nc3cccc4cccc(c34)N2)s1`: the inhibition is 1.05%.
As to `Cc1cc(C)c2[nH]c(=O)c(C(c3nnnn3C(C)(C)C)N(Cc3ccco3)CC3CCCO3)cc2c1` (configuration not stated), the inhibition is 11.4%.
To `Cc1noc(NS(=O)(=O)c2ccc(NC(=O)c3ccc(N4C(=O)c5ccccc5C4=O)cc3)cc2)c1C` belongs -1.13%.
To `Cc1cc(C(=O)COC(=O)c2nccnc2N)c(C)n1C` belongs 6.62%; to `N#CC1=C(N)C2=C(N3CCCCC3)CCCC2C1(C#N)C#N` (configuration not stated), 27.6% (active).
To `O=C(NCc1cccs1)C1CCCN(S(=O)(=O)c2cccs2)C1` (configuration not stated) belongs 14.9%.
For `N#Cc1c(NC(=O)CN2CCOCC2)oc(-c2ccccc2)c1-c1ccccc1`, the inhibition was 23.5% (active).
To `COC(=O)c1ccc(CSc2nc(C(F)(F)F)c3c(c2C#N)CCC3)o1` belongs 3.42%; to `COc1ccc(/C=C/C(=O)NCc2cnn(C)c2C)cc1COc1ccc(Br)cc1`, -0.2%; to `COc1ccc(C2CCCN2C(=S)Nc2ccccc2C)cc1OC` (configuration not stated), -1.92%.
The same measure for `Cc1ccc(N2CCN(C(=O)c3ccccc3NC(=O)c3ccccc3C(=O)O)CC2)cc1`: 6.79%; for `CCOC(=O)N=Nc1c(O)n(CC)c2ccccc12`: 3.07%; for `S=c1[nH]c(-c2ccccc2)cn1/N=C/c1cccnc1`: 1.39%.
For the molecule `COc1ccc(C2/C(=C(/O)c3ccccc3)C(=O)C(=O)N2CCO)cc1` (configuration not stated), the inhibition is 2.56%.
The same measure for `O=c1c2ccccc2nnn1Cc1ccccc1Cl`: -2.79%; for `N#Cc1cc(C(=O)c2cc(F)ccc2O)cn(Cc2ccccc2)c1=O`: 7.68%.
To `CCCNC(=O)C1CCN(S(=O)(=O)c2ccc3nc4c(c(C(=O)O)c3c2)CCCCC4)CC1` belongs 25.7% (active); to `N#Cc1c(-c2ccccc2)c(C#N)c2nc3ccccc3n2c1N`, 3.17%.
To `COc1cc(/C=C2\SC(=N)N(c3ccc4c(c3)OCO4)C2=O)cc(OC)c1O` belongs 5.15%; to `COc1cccc2c1OC1(C)CC2NC(=O)N1Cc1ccccc1` (configuration not stated), 1.39%; to `COc1ccc(C(=O)Nn2c(SCC(=O)NCc3ccco3)nc3ccccc3c2=O)cc1`, 1.81%.
`COc1ccc(Cl)cc1NC(=S)N1CCN(S(C)(=O)=O)CC1`: the inhibition was 5.32%.
The same measure for `CCn1c(COc2cccc(OC)c2)nnc1SCC(=O)Nc1cccc(OC)c1`: -3.8%; for `O=C(O)CCC(=O)N1N=C(c2ccc(Br)cc2)CC1c1cccs1` (configuration not stated): 7.55%; for `COc1ccc(CCNC(=O)[C@@H](NC(=O)c2ccccc2F)C(C)C)cc1OC`: 0.88%.
The same measure for `CC(CCc1ccco1)NC(=O)Cn1ncc2c1-c1ccccc1OC2` (configuration not stated): 12.1%; for `CC(C)Oc1ccc(C(CC(=O)O)NC(=O)C2CCCCC2)cc1` (configuration not stated): -1.13%; for `Brc1c(CSc2nncn2-c2ccccc2)nc2ncccn12`: 9.69%.
`CCCCc1cc(=O)oc2cc(O)ccc12`: the inhibition was 31.7%.
In the case of `CCCn1c(CNc2ccccc2O)nc2ccccc21`, the inhibition was 0.88%.
The same measure for `CSc1ccc(C2C(C#N)=C(N)Oc3c2ccc(=O)c2c(C)oc(C)c32)cc1` (configuration not stated): 23.3% (active).
To `O=C(O)c1ccc(CNC(=O)c2ccccc2NC(=O)c2ccc([N+](=O)[O-])cc2)cc1` belongs 1.28%; to `CCCCCCCC(=O)NC1=NC(=O)C(C)(C)S1`, -0.69%; to `Cc1ccc(Oc2cc(NC(=O)CCCn3nc([N+](=O)[O-])c(Cl)c3C)cc([N+](=O)[O-])c2)cc1`, 2.94%.
The same measure for `CC(C)CC(c1nnnn1CC1CCCO1)N1CCN(c2cccc(Cl)c2)CC1` (configuration not stated): 31.4% (active).
For `Cc1cccc(NC(=S)NCCc2ccc3c(c2)OCCO3)c1C`, the inhibition was 0.53%.
To `Cc1ccc(NC(=S)C2=C(O)c3sccc3N(C)S2(=O)=O)cc1` belongs 25.2% (active); to `CC1CCN(C(=O)C2CCN(S(=O)(=O)c3cc(Cl)ccc3Cl)CC2)CC1`, 0.81%; to `O=C(NCCn1ccc2ccccc21)c1ccc(S(=O)(=O)N2CCOCC2)cc1`, 8.48%.
`C[C@H](NC(=O)c1nc[nH]c1C(=O)NCCCCCNC(=O)OC(C)(C)C)C(=O)OC(C)(C)C`: the inhibition is -4.42%.
To `O=C(NC(Cc1ccccc1)c1nc2ccccc2[nH]1)C1CC(=O)N(c2ccc3c(c2)OCCO3)C1` (configuration not stated) belongs 26% (active); to `CC(C)C[C@H](NC(=O)c1[nH]cnc1C(=O)N[C@@H](C)C(=O)OC(C)(C)C)C(=O)OC(C)(C)C`, -4.65%; to `N#Cc1cc2c(nc1SCc1ccccc1)CCCC2`, 5.77%.
The same measure for `CCN1C(=S)SC(=O)C1=C1C=C(C)OC(C)=C1`: 0.47%; for `Cc1ccc(C)c(NC(=O)c2ccc3c(c2)N(Cc2ccc(F)cc2)C(=O)CS3=O)c1` (configuration not stated): -7.55%; for `CC(C)N(C(=O)CSc1nnc(Cc2ccc3c(c2)OCO3)n1C)C(C)C`: -1.85%.
For the molecule `Oc1ccc(C2=Nn3c(nnc3-c3ccco3)SC2)cc1O`, the inhibition is 29.3% (active).
To `C=CCn1c(SCC(=O)/C(C#N)=C(\C)N)nc2sc(CC)cc2c1=O` belongs 5.1%.
As to `O=C(N/N=C/c1ccc([N+](=O)[O-])o1)c1cc2c(ccc3ccccc32)o1`, the inhibition is 5.62%.
With `Cn1cc(/C=C2\SC(=S)N(NC(=O)c3ccccc3)C2=O)c2ccccc21`, the inhibition was 3.01%.
The same measure for `NS(=O)(=O)c1ccc(CCNC(=O)CN2CCCCC2)cc1`: -1.82%.
Consider `O=C(CSc1nnc(SCc2ccc(Cl)cc2)s1)N/N=C/c1ccccc1C(=O)O`, for which the inhibition was 2.73%.
To `O=C(NNC(=O)C1CCN(S(=O)(=O)c2cccc(C(F)(F)F)c2)CC1)C1CC1` belongs -0.46%; to `Cc1ccccc1CS(=O)(=O)Cc1ccc(C(=O)NCc2ccccn2)o1`, 11.9%; to `Cc1cc(C(=O)COC(=O)C2=NNC(=O)CC2)c(C)n1CCc1ccccc1`, 5.78%.
The same measure for `Cc1ccc(S(=O)(=O)NC2=NCCC2)cc1`: -0.29%; for `O=C(Cc1cccs1)N/N=C/C=C/c1ccccc1[N+](=O)[O-]`: 2.54%; for `O=C(Cc1c[nH]c2ccccc12)N/N=C/c1ccccc1O`: 20.7%.
Take `COCc1cc(C)n(CC(=O)OC)c(=O)c1C#N`: the inhibition was 6.13%.
As to `Cc1cnc(C(=O)Nc2cccc3cccnc23)cn1`, the inhibition was 24.3% (active).

Usually inhibition stands for the relative decrease from the control value, in per cent.
